According to PubChem BioAssay AID588358 (NMMLSC, 2011):
Hit rate of the full screen: of about 310,000 compounds, about 1,500 (0.48%) were called active. The sample as a whole holds a higher share of actives than the screen did. Values without a mark were called inactive.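 Rule for the calls: active = binding more than 3 SD below its plate's average and above zero; inconclusive = below that plate limit but binding exactly zero; inactive = the rest.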

Target: Desmoglein-3 (Homo sapiens) (UniProt P32926)
Sequence (P32926 whole entry, looked up): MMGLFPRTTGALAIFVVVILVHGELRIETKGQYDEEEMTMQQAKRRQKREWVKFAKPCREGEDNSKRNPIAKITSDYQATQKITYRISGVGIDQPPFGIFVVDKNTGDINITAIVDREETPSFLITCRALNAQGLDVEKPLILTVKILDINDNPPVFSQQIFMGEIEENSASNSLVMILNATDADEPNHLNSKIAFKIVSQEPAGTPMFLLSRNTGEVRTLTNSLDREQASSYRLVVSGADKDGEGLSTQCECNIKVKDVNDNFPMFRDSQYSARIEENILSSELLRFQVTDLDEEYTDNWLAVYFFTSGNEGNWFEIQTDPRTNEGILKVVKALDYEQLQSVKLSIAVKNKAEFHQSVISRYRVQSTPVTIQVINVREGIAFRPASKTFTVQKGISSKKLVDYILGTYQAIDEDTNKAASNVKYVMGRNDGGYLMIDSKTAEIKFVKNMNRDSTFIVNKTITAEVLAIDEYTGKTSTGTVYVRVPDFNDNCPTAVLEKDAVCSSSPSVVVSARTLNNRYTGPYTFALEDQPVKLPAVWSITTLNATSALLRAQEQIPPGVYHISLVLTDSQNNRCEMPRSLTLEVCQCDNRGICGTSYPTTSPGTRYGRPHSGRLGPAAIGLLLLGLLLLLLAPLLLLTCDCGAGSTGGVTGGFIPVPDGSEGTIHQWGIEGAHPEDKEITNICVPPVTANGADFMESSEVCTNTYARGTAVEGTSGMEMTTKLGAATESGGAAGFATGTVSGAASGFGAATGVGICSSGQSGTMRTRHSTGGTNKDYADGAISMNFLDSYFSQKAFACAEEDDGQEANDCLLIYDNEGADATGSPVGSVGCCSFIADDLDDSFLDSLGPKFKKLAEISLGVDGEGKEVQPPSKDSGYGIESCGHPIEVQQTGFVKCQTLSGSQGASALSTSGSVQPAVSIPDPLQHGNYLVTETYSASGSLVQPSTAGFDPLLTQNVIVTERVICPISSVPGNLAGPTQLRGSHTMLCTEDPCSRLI
Assay: inhibitors of pemphigus antibody binding to DSG3, primary screen, biochemical, bead-based, flow cytometry, scFv-GFP (AID 588358)
Details: DSG3-coupled beads, scFv-anti-DSG3-GFP binding, at 10 µM, stronger effect = lower value

SMILES | binding (percent of control)
CCOc1ccc(NS(=O)(=O)c2ccc(C(=O)NCC3CCCO3)cc2)cc1 (stereo not drawn) | 100%
CC(C)CNS(=O)(=O)c1ccc(C(=O)Nc2ccc3c(c2)OCO3)cc1 | 85.2%
COc1ccc(C=C2CCC3C(CCCC34OCCO4)C2=O)cc1 (stereo not drawn) | 104%
CCC(=O)Nc1ccc(Nc2nc(Cl)nc(Nc3ccc(NC(=O)CC)cc3)n2)cc1 | 81.3% (active)
Cc1ccc(NC(=O)Cn2c(C)csc2=O)cc1 | 92.9%
CCN(CC)CCn1cnc2c1c(=O)[nH]c(=O)n2Cc1ccccc1 | 65.2% (active)
Cc1nc(-c2ccccc2)sc1C(=O)/C=C/N(C)C | 97.8%
Cc1ccc(NS(=O)(=O)c2ccc(-c3ccc(=O)[nH]n3)o2)c(C)c1 | 102%
CCN(CC)C(=O)C1=C(C)N(Cc2ccc(F)cc2)C(=O)C(CC(=O)NC2CCCC2)C1 (stereo not drawn) | 109%
C[C@H](O)[C@@H]1C(=O)N2CCc3c([nH]c4ccccc34)[C@@H]2C[C@@H]1N(C)C(=O)Nc1ccc(F)cc1 | 109%
Cc1ccc(CCNC(=O)CN2C(=O)CSc3ccc(S(=O)(=O)N4CCOCC4)cc32)cc1 | 100%
COc1ccc(S(=O)(=O)N2CCC(C(=O)NCCC(=O)NCCc3cccc(F)c3)CC2)cc1 | 99%
O=c1c2[nH]c3ccc(Cl)cc3c2ncn1Cc1ccccn1 | 51% (active)
Cc1ccc(NC(=O)N2CCSc3ccccc32)cc1 | 63% (active)
CCCCOC(=O)NCN1C(=O)C2C3C=CC(C3)C2C1=O (stereo not drawn) | 110%
COc1cc(NC(=O)C2=C(C)OCCS2)c(Cl)cc1C(=O)NCCCN1CCCC(C)C1 (stereo not drawn) | 105%
O=C(NCC(F)(F)F)c1ccc(S(=O)(=O)NCCc2ccc3c(c2)OCCO3)cc1 | 97.1%
O=C(O)C1CCCN1c1nc(Cl)ccc1[N+](=O)[O-] (stereo not drawn) | 90.2%
COc1ccc(CCNC(=S)N2CCN(S(=O)(=O)c3ccc(F)cc3)CC2)cc1 | 63.3% (active)
CCN(CC)C(=O)C1=C(C)N(Cc2ccccc2)C(=O)C(CC(=O)NC(c2ccccc2)c2ccccc2)C1 (stereo not drawn) | 107%
COCCn1cnc2c1c(=O)n(Cc1ccc(Br)cc1)c(=O)n2Cc1ccccc1 | 125%
Cc1ccc(S(=O)(=O)N2C[C@H]3C(=O)C[C@@H](c4cccc5ccccc45)N(S(=O)(=O)c4ccc(C)cc4)[C@H]3C[C@H]2c2ccc(Cl)cc2)cc1 | 99.7%

SMILES | binding (percent of control)
O=C(Nc1cc(F)ccc1F)c1ccc2c(=O)n3c(nc2c1)CCC3 | 98.5%
CCOC(=O)c1c(C)[nH]c(C)c1C(=O)COC(=O)/C=C/c1cccc([N+](=O)[O-])c1 | 98.5%
Cc1ccc(C(=O)N[C@H](C(=O)N2CCN(c3ncccn3)CC2)C(C)C)cc1 | 96.6%
COc1ccc(NC(=O)[C@H](NC(=O)[C@@H]2Cc3ccccc3CN2)c2ccccc2)cc1 | 103%
Cc1ccc(-c2ccc(/C=N/NC(=O)CN3CCOCC3)o2)cc1[N+](=O)[O-] | 101%
Cc1cc(C)n(-c2ccc(Cl)c(C(=O)O)n2)n1 | 56.1% (active)
COc1ccc(/C=C2\SC(=S)N(CCCC(=O)NC3CCCC3)C2=O)cc1OC | 109%
CC(=O)Nc1ccc(C=Cc2ccc([N+](=O)[O-])cc2)cc1 | 101%
O=C(NN=Cc1ccc([N+](=O)[O-])cc1)C1CC1 | 122%
O=C(CCCN1C(=O)C(c2ccccc2)Oc2cccnc21)Nc1ccccc1Br (stereo not drawn) | 105%
Cc1ccc(S(=O)(=O)NN=C2CC(C)(C)CC(=O)C2(C)C)cc1 | 98.4%
Cc1cnc(NC(=O)CSc2nnc(C)s2)s1 | 101%
O=C(C1=C(O)C(=O)N(Cc2ccccc2)C1c1ccco1)c1ccco1 (stereo not drawn) | 108%
COc1ncnc2c1ncn2CCCNCCN1CCOCC1 | 98%
C=CCn1c2ccccc2c2nnc(SC(CC)C(=O)Nc3nc(C)c(C(=O)OCC)s3)nc21 (stereo not drawn) | 93.3%
O=S(=O)(c1ccc(Br)cc1)c1nc(-c2ccccc2)oc1NCc1cccnc1 | 78.8%
NS(=O)(=O)c1ccc(NC(=O)COC(=O)c2cc3ccccc3oc2=O)cc1 | 9.15% (active)
Cc1ccc(S(=O)(=O)N2C[C@H]3n4c(=O)ccc(=O)n4C[C@H](OC(=O)NC4CCCC4)[C@@]3(O)C2)cc1 | 103%
COc1ccccc1C(=O)NC(=S)Nc1ccc(N2CCOCC2)cc1 | 101%
CCc1cccc(CC)c1NC(=S)NCc1ccc2[nH]c(C)cc2c1 | 78.1%
N#CCCN(C(=O)Nc1ccc(Cl)c(Cl)c1)C1CCCCC1 | 105%
O=Nc1c(O)cc(O)c2ccccc12 | 104%

SMILES | binding (percent of control)
O=[N+]([O-])c1ccc(N2CCN(c3ccc(O)cc3)CC2)c(Cl)c1 | 101%
O=C(O)C#Cc1cccc2ccccc12 | 97.7%
COc1cc(/C=C2\SC(=S)N(Nc3ncc(C(F)(F)F)cc3Cl)C2=O)cc(OC)c1OC | 87.8% (active)
Cc1cc2cc3n(c2nn1)N=C(Cl)CC3 | 104%
Cc1nc(-c2ccc(Cl)cc2)sc1C(=O)CBr | 63.4% (active)
CC1(C2CC2)NC(=O)N(CC(=O)N2CCN(c3ccccc3F)CC2)C1=O (stereo not drawn) | 101%
Cc1ccc(S(=O)(=O)N2CCOCC2)cc1NC(=O)c1ccncc1 | 96.3%
CN(CC(=O)Nc1ccccc1[N+](=O)[O-])Cc1ccc(Br)cc1 | 104% (active)
CC(C)c1cc(C(=O)N(C)C2CCCN(Cc3ccccc3F)C2)n(C)n1 (stereo not drawn) | 96.7%
O=C(NCCOc1ccccc1)N1[C@H]2CC[C@@H]1C=C(c1ccc(F)cc1OCc1ccccc1)C2 | 107%
Cc1nc(-c2ccc(Cl)cc2)sc1C(=O)NN | 110%
C#Cc1cc(N2CCN(C(=O)c3ccoc3)CC2)n2nc(-c3cccc(Cl)c3)cc2n1 | 96%
CC(=O)Nc1ccc(NC(=O)c2sc3nc4c(c(-c5ccc(C)cc5)c3c2N)CCC4)cc1 | 6.32% (active)
C=CC1=C(C(=O)O)N2C(=O)[C@@H](NC(=O)/C(=N/OCC(=O)O)c3csc(N)n3)[C@H]2SC1 | 68.8%
CCOC(=O)c1c(S(=O)(=O)Nc2cccc(Cl)c2)c(C)n(C)c1C | 52% (active)
CC(=O)Nc1ccc(NC(=O)CSc2ncnc3c2cnn3Cc2ccccc2)cc1 | 76.2% (active)
O=C(c1cccnc1)N(Cc1ccccc1)C(=O)c1cccnc1 | 86.3%
Cc1ccc(O/C=C2\OC(=O)c3ccccc32)cc1 | 80.4% (active)
O=C(CCN1CCCCC1)Nc1ccc(F)c(F)c1 | 94.7%
COc1ccc(N2C(=O)CC(Sc3n[nH]c(-c4ccc(C)cc4)n3)C2=O)cc1 (stereo not drawn) | 85.3%
Cc1ccc(S(=O)(=O)c2nc(NCCCn3ccnc3)sc2Cl)cc1 | 98.5%
O=C(NCCc1cccc(F)c1)C1CC(O)CN1C(=O)Nc1ccccc1 (stereo not drawn) | 94.3%

SMILES | binding (percent of control)
C=CCOc1cccc(C2C(C(=O)c3ccc(C)o3)=C(O)C(=O)N2CCN2CCOCC2)c1 (stereo not drawn) | 102%
CCOc1ccc(/C=C2\SC(=S)N(NC(=O)c3ccncc3)C2=O)cc1OC | 106%
Cc1ccc(-c2nc(C#N)c(NCCCn3ccnc3)o2)cc1 | 66.2% (active)
Cc1cc(Cl)ccc1C(=O)C1CCCN(C(=O)c2ccc3c(c2)OCO3)C1 (stereo not drawn) | 103%
O=C(Nc1ccc(F)c(Cl)c1)C1CCN(S(=O)(=O)c2cccnc2)CC1 | 109%
O=C(c1cc(-c2ccc(O)cc2)on1)N1CCOCC1 | 104%
Cc1ccc(Cc2c(-c3ccc(C)cc3)nc3c4ccccc4ccn23)cc1 | 109%
O=C(OCc1ccccc1)N1CCC2CC1c1cc(N3CCN(S(=O)(=O)c4cc(Cl)cc(Cl)c4)CC3)ccc12 (stereo not drawn) | 100%
O=S1(=O)CCN(C2CCCCCCCCCCC2)CC1 | 96.7%
O=c1[nH]c(-c2cccs2)nc2ccccc12 | 98.9%
Cc1ccc(NC(=O)c2sc3nc(N)c(C#N)cc3c2N)cc1 | 99.5%
COCC1CCCCN1C(=O)c1cc(COc2ccc(C)c(C)c2)on1 (stereo not drawn) | 101%
O=C(NCc1nnnn1-c1ccc(Cl)cc1)c1ccc([N+](=O)[O-])o1 | 98.8%
Cc1cc2cc(CNC(=O)c3cccs3)ccc2[nH]1 | 80.6% (active)
C/C(=N/NC(=S)Nc1ccccc1)c1ccc2c(c1)OCO2 | 98.1%
COc1ccc(N2C(=O)CC(N3CCC(C(N)=O)CC3)C2=O)cc1 (stereo not drawn) | 97.6%
Cc1cc(C)cc(NC(=O)COc2coc(CN3CCN(c4ccccc4)CC3)cc2=O)c1 | 104%
CCc1ccccc1NC(=O)CN1CCN(C(=O)c2cc(C3CC3)nn2-c2ccccc2)CC1 | 106%
CC(OC(=O)c1cccc(S(=O)(=O)N2CCOCC2)c1)C(=O)NCC1CCCCC1 (stereo not drawn) | 106%
Cc1onc(-c2ccccc2)c1-c1nnc(COC(=O)c2ccc(N(C)C)cc2)o1 | 109%
Cc1ccccc1OS(=O)(=O)c1cccc([N+](=O)[O-])c1 | 100%
COCCn1c(C)cc(C2=NNC(=Nc3ccc(F)cc3)SC2)c1C | 76.6% (active)
